Source: PubChem (National Center for Advancing Translational Sciences (NCATS))
This is a sample that favours compounds with a hit; in the whole collection about 8.7% have one here.
Pf growth 48h – P. falciparum growth inhibition at 48 hours (one generation) | P. falciparum luciferase growth in erythrocytes, 48 h | Potency, µM (doses to about 28.7 µM), hits mostly inhibitors | 310,000 tested, 5.9% active | AID 504832
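Firefly luciferase activity from engineered P. falciparum reports growth; inhibitors lower the luminescent signal. Cultures contained 2% hematocrit erythrocytes at 0.1% final parasitemia.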
Pf growth 96h – P. falciparum growth inhibition at 96 hour, primary screen for plastid delayed-death inhibitors; P. falciparum luciferase reporter growth, 96 h; 320,000 tested, 6.9% active; Potency, µM (highest dose often 28.7 µM), usual class: inhibitors
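Infected RBCs, 2% Hct / 0.05% parasitemia final; luciferase-reporter P. falciparum; cpd 96 h, 37 C, 5% CO2; luciferase detection reagent; luminescence.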
AMA1-RON2 inh – disrupts binding of P. falciparum AMA1 to RON2 | AlphaScreen AMA1-biotinylated RON2 peptide binding | Potency, µM (doses to about 58.2 µM), actives largely listed as inhibitors | 360,000 tested, 0.2% active | AID 720542; also: nearly all actives have a fitted effect of over 45% in size
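AMA1 (3D7) with his tag at 25 nM final met compounds first, then biotinylated RON2 peptide at 25 nM; detection used donor plus acceptor beads, 10 µg/mL apiece, read by AlphaScreen after 30 min at room temperature.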
Vaccinia mCherry – vaccinia inhibition (mCherry reporter) | Vaccinia virus mCherry reporter infection, fluorescence | 310,000 tested, 0.63% active | AID 720579 | Potency, µM (doses to about 36.5 µM), actives largely listed as inhibitors; calls by dose curve; tested in A549 cells; also: nearly all actives have a fitted effect of over 35% in size
Vaccinia Venus – vaccinia inhibition (Venus reporter) | 330,000 tested, 0.46% active | Vaccinia virus Venus reporter expression, fluorescence | AID 720580 | Potency, µM (highest dose often 36.5 µM), most hits filed as inhibitors; calls by dose curve; tested in A549 cells; also: nearly all actives have a fitted effect of over 30% in size
A number is an active result; i = inactive; ? = inconclusive; nt = not tested or not shown; [ ] = dose if it differs, or a comment. Unless noted, calls follow the shape of the dose curve; as a rule, active = well fitted curve in the direction sought with a large enough effect; inconclusive = small, poorly fitted or top-dose-only effect, or another doubt; inactive = no such curve, though single readings can be large; an effect the other way counts as inactive or inconclusive.

SMILES	Pf growth 48h	Pf growth 96h	AMA1-RON2 inh	Vaccinia mCherry	Vaccinia Venus
Cc1cc(N/N=C/c2cccc([N+](=O)[O-])c2)nc(-n2nc(C)cc2C)n1	?	1µM	i	i	i
Cc1c(N/N=C(\C#N)C(=O)c2ccc(Cl)cc2)c(=O)n(-c2ccccc2)n1C	12µM	i	i	11µM	?
COc1ccc(-n2c(=O)c3ccc(C(=O)NCc4ccc(C)cc4)cc3n(CC(=O)Nc3ccc(C)cc3)c2=O)cc1	nt	nt	nt	i	?
O=C(CSc1nnc(CNC(=O)c2ccco2)o1)Nc1ccc(F)cc1	i	10µM	i	i	i
C=CC(COCc1ccccc1)N(C(=O)OC(C)(C)C)S(=O)(=O)c1ccccc1Br (configuration not stated)	?	?	i	?	i
CCOc1ccccc1NC(=O)c1cc(C(=O)c2cc(OC)ccc2O)coc1=N	4.7µM	2.3µM	i	i	i
Cc1c(Cl)cccc1NC(=S)Nn1cnnc1	i	i	i	i	i
CN(C)CCNc1ccc2nnn3c4ccc(O)cc4c(=O)c1c23	nt	nt	i	?	?
FC(F)(F)c1cccc(Cc2noc(CN3CCCC(CN4CCCC4)C3)n2)c1 (configuration not stated)	2.62µM	9.28µM	i	i	i
CC1CN(Cc2cccn2-c2ncccn2)Cc2cc(Cl)ccc2O1 (configuration not stated)	nt	nt	nt	i	i
CCOC(=O)c1cc2c(=O)n3ccccc3nc2n(CC2CCCO2)c1=NC(=O)c1ccc(OC)cc1OC (configuration not stated)	nt	nt	nt	i	i
Cc1ccc(NC2CCCN(C(=O)CCC3=NNC(=O)CC3)C2)cc1C (configuration not stated)	i	8.3µM	i	i	i
COc1ccc(N2CCN(C(=O)CN(c3ccccc3)S(C)(=O)=O)CC2)cc1	i	10µM	i	i	i
C/C(=N\O)C1(C)N(O)C(C)(C)C(c2ccco2)=[N+]1[O-] (configuration not stated)	i	i	i	i	i
O=C(Nc1cccc(Cl)c1N1CCCC1)c1cc2ccccc2o1	i	1.3µM	i	nt	i
CCC1CN(Cc2cccc3nccnc23)Cc2cc(OC)ccc2O1 (configuration not stated)	nt	nt	nt	i	i
COc1ccccc1C1=Nn2c(nc3sc(C(=O)Nc4ccccc4Cl)c(C)c3c2=O)SC1	nt	nt	nt	i	i
Cc1ccc(C(c2nnnn2CC2CCCO2)N2CCN(C)CC2)cc1 (configuration not stated)	i	i	i	nt	nt
O=C(C[n+]1cccc(Br)c1)c1ccc2c(c1)CCCC2	nt	nt	nt	i	i
COc1ccc(Cl)cc1NC(=O)Cn1cnc2sc(C)c(S(=O)(=O)N3CCN(c4ccccc4OC)CC3)c2c1=O	nt	nt	nt	i	i
C#CCOCCOCCOCCNc1nc(N2CCN(C(=O)CCCCCCCCCCNC(=O)[C@@H](CCC(=O)O)n3cc(CCCCCN)nn3)CC2)nc(N2CCN(C(=O)CCCCCCCCCCNC(=O)[C@H](CO)n3cc(CCCSC)nn3)CC2)n1	4.7µM	?	i	i	i
COc1ccc(-n2nnc(-c3nc(-c4cccs4)no3)c2N)cc1OC	nt	nt	nt	i[7.34 µM]	i[7.34 µM]
CCCn1c(=O)c2sccc2n2c(CCCC(=O)NCCOC)nnc12	nt	nt	nt	i	i
Nc1ccn(C2OC(CO)C(O)C2F)c(=O)n1 (configuration not stated)	nt	nt	i	?	?
CN(C)S(=O)(=O)c1ccc(N2CCN(S(=O)(=O)c3ccc(F)cc3)CC2)c(Cl)c1	7.4µM	8.3µM	i	10µM	10µM
SMILES	Pf growth 48h	Pf growth 96h	AMA1-RON2 inh	Vaccinia mCherry	Vaccinia Venus
Clc1ccc2[nH]c(-c3ccccc3)cc2c1	i	i	i	nt	i
O=C1CSC(c2cn(-c3ccccc3)nc2-c2ccccc2)N1Cc1ccco1 (configuration not stated)	13µM	2.9µM	i	nt	i
CC(C)(C)[C@H]1CCC(=O)N(CCSc2ccc(Br)cc2)CC1	nt	nt	nt	i	i
CCn1c(Sc2nc(C)nc3scc(-c4cccs4)c23)n[nH]c1=O	?	7.4µM	i	nt	nt
C=CCn1c(SCC(N)=O)nc2ccccc2c1=O	nt	nt	nt	i	i
CC[C@H](C)Cc1cn([C@@H](CCCN=C(NC(=O)OC(C)(C)C)NC(=O)OC(C)(C)C)C(=O)NCCCCCCCCCCC(=O)N2CCN(C(=O)OC(C)(C)C)CC2)nn1	1µM	1.5µM	i	i	?
Cc1ccc2sc(NNC(=O)c3cc(-c4cccs4)nc4ccccc34)nc2c1C	?	10µM	nt	nt	nt
CSc1nc(S(=O)(=O)c2ccc(C)cc2)c(Cl)s1	12µM	?	i	i	i
Cc1ccc(OCC(=O)NNc2c3ccccc3nc3ccccc23)cc1	9.28µM	?	i	i	?
CCOc1ccccc1N(CC(=O)NC1CCCCC1)S(=O)(=O)c1ccc(C)cc1	11.7µM	i	i	i	i
CCCCNc1ncnc2c1cnn2-c1ccccc1	i	12µM	i	nt	?
CCn1c(SCc2ccccc2F)nc(=O)c2c(C(=O)OC)cc(C3CC3)nc21	nt	nt	nt	i	i
Cc1ccccc1NC(=S)NC(C)C(c1cccs1)N1CCOCC1 (configuration not stated)	?	?	i	i	i
FC(F)(F)c1cccc(Cc2noc(CN3CCSCC3)n2)c1	i	i	i	i	i
O=C1Cc2c(-c3ccccc3)cc(-c3cccc(Cl)c3)nc2-c2ccccc2N1	nt	nt	i	i	i
CC(=O)c1ccc(C(=O)N2CCc3c(cnc(C)c3CNC(=O)c3ccc4c(c3)OCO4)C2)s1	nt	nt	nt	i	i
CN1CCS/C1=C/C=C1\SC(=S)N(CC(=O)O)C1=O	i	i	i	i	i
CC(C)=CCc1c(O)ccc2c1OC(c1ccc(O)c(O)c1)CC2=O (configuration not stated)	i	?	i	i	i
